This note sets out measurements from PubChem BioAssay.

Assay [1] is described as follows: viability loss in pontine glioma line – cell-based, SU-DIPG-XIII, MIPE4.0, CellTiter-Glo, qHTS, dose response (AID 1347061; cut-off not given, nearly all actives have AC50 up to about 37 µM;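 further: cells exposed to compound for 48 hours before readout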). The conditions noted are these: CellTiter-Glo ATP luminescence.
A short description of assay [2]: viability loss in pontine glioma line – cell-based, JHH-DIPG-1, MIPE4.0, CellTiter-Glo, qHTS, dose response (AID 1347062; cut-off not given, nearly all actives have AC50 up to about 27 µM;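 on AC50: cells exposed to compound for two days before readout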). The conditions noted are these: JHH-DIPG-1 viability, CellTiter-Glo ATP luminescence.
The nature of assay [3]: viability loss in pontine glioma line – cell-based, SU-DIPG-IV, MIPE4.0, CellTiter-Glo, qHTS, dose response (AID 1347063; cut-off not given, nearly all actives have AC50 up to about 30 µM;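 further: compound exposure lasted 48 hours before the viability readout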). The conditions noted are these: CellTiter-Glo ATP luminescence.
Assay [4] can be described thus: growth inhibition of DIPG cells – cell-based, MIPE4.0 library, CellTiter-Glo luminescence, qHTS (AID 1347066; cut-off not given, nearly all actives have AC50 up to about 30 µM;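 further: cells exposed to compound for 48 hours before readout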). The conditions noted are these: SU-DIPG-VI viability, CellTiter-Glo ATP luminescence.
A short description of assay [5]: JHH-DIPG-1 glioma cell viability, MIPE5.0 library, CellTiter-Glo luminescence, qHTS (AID 1347067; cut-off not given, nearly all actives have AC50 up to about 26 µM;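 further: cells exposed to compound for 48 hours before readout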). The conditions noted are these: JHH-DIPG-1 glioma viability, CellTiter-Glo ATP luminescence.
Assay [6] is described as follows: compounds altering circadian rhythm period length – cell-based, LOPAC library, luminescence reporter (AID 2774).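 Further: values are relative to mean of DMSO wells on each plate.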 The conditions noted are these: circadian reporter cells, at 7 µM, actives lie on both sides.
Assay [7] in a line: viability loss in pontine glioma line – cell-based, SU-DIPG-XVII, MIPE5.0, CellTiter-Glo, qHTS, dose response (AID 1347060; cut-off not given, nearly all actives have AC50 up to about 26 µM;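 on AC50: cells exposed to compound for 48 hours before viability readout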). The conditions noted are these: CellTiter-Glo ATP luminescence.
Assay [8] is described as follows: viability loss in pontine glioma line – cell-based, SU-DIPG-XIII, MIPE5.0, CellTiter-Glo, qHTS, dose response (AID 1347064; cut-off not given, nearly all actives have AC50 up to about 23 µM;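 on AC50: cells exposed to compound for 48 hours before the viability read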). The conditions noted are these: CellTiter-Glo ATP luminescence.
The nature of assay [9]: viability loss in pontine glioma line – cell-based, SU-DIPG-XXV, MIPE5.0, CellTiter-Glo, qHTS, dose response (AID 1347065; cut-off not given, nearly all actives have AC50 up to about 26 µM;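 further: cells exposed to compound for 48 hours before ATP readout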). The conditions noted are these: CellTiter-Glo ATP luminescence.
A short description of assay [10]: growth inhibition of DIPG cells – cell-based, MIPE5.0 library, qHTS (AID 1347068; cut-off not given, nearly all actives have IC50 up to about 30 µM;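 on IC50: cells exposed to compound for 48 hours before viability readout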). The conditions noted are these: SU-DIPG-XXV viability.
A short description of assay [11]: blockers of cellular phospholipid synthesis – cell-based, LOPAC library, screen 4, primary screen (AID 1347384). The conditions noted are these: animal cells, phospholipid biosynthesis inhibition screen; at 10 µM.
Assay [12] concerns Aerobactin synthetase IucA (Klebsiella pneumoniae). The experiment in a line: inhibition of K. pneumoniae IucA enzyme – biochemical, Tocris library, absorbance (AID 1345561).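 Further: 100% = enzyme without compound and 0% = no enzyme.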 The conditions noted are these: purified IucA enzyme assay, absorbance (OD) read-out; active compounds read low;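 tested at 8 µM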.
Assay [13] deals with ATP-dependent translocase ABCB1 (Homo sapiens) (UniProt P08183). Briefly: P-glycoprotein substrate transport blockade – cell-based (AID 377; in the data active means fluorescence slope change above about 50%). The conditions noted are these: MDR1-expressing cells, fluorescent substrate accumulation slope; active compounds read high; concentration not given here.
Assay [14] has as its target Mitogen-activated protein kinase 7 (Homo sapiens) (UniProt Q13164). The experiment in a line: Gal4-ERK5 driven luciferase induction – cell-based, HTS, primary screen (AID 1508626;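 active means luciferase signal above three times the same-plate solvent-only control wells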;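 further: luciferase driven by Gal4-ERK5 fusion binding five Gal4 sites before minimal TATA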). The conditions noted are these: HeLa Gal4-ERK5 transactivation, 18 h, at 5 µM, active compounds read high.

A number with no mark means an inactive call. Records with an inconclusive call do not appear. The source made the active and inactive calls. Unless noted, how the calls were made is not given here.

Mitogen-activated protein kinase 7 (Homo sapiens), sequence (Q13164 whole entry, looked up, the tested form may be a part): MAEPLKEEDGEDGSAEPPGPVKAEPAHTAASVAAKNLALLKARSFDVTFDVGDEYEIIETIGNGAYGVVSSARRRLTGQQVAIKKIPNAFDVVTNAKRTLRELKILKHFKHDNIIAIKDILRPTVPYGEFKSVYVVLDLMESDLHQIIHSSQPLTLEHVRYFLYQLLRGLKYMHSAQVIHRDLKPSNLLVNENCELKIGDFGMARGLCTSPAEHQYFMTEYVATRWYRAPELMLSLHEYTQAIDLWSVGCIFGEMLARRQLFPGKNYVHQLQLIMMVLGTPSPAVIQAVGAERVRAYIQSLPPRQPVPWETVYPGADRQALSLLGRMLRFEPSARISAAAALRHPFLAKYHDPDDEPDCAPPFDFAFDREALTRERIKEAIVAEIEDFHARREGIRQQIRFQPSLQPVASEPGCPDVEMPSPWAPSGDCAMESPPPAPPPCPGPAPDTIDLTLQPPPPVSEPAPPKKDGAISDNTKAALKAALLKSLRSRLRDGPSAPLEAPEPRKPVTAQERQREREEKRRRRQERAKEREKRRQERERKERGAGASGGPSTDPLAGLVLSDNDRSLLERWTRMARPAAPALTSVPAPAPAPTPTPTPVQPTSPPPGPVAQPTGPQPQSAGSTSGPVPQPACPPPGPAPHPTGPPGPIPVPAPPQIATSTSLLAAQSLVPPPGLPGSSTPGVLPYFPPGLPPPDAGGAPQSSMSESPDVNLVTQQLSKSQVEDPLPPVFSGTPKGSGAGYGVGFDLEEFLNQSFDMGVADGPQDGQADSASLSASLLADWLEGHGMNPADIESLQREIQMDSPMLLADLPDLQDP
ATP-dependent translocase ABCB1 (Homo sapiens), sequence (P08183 whole entry, looked up, the tested form may be a part): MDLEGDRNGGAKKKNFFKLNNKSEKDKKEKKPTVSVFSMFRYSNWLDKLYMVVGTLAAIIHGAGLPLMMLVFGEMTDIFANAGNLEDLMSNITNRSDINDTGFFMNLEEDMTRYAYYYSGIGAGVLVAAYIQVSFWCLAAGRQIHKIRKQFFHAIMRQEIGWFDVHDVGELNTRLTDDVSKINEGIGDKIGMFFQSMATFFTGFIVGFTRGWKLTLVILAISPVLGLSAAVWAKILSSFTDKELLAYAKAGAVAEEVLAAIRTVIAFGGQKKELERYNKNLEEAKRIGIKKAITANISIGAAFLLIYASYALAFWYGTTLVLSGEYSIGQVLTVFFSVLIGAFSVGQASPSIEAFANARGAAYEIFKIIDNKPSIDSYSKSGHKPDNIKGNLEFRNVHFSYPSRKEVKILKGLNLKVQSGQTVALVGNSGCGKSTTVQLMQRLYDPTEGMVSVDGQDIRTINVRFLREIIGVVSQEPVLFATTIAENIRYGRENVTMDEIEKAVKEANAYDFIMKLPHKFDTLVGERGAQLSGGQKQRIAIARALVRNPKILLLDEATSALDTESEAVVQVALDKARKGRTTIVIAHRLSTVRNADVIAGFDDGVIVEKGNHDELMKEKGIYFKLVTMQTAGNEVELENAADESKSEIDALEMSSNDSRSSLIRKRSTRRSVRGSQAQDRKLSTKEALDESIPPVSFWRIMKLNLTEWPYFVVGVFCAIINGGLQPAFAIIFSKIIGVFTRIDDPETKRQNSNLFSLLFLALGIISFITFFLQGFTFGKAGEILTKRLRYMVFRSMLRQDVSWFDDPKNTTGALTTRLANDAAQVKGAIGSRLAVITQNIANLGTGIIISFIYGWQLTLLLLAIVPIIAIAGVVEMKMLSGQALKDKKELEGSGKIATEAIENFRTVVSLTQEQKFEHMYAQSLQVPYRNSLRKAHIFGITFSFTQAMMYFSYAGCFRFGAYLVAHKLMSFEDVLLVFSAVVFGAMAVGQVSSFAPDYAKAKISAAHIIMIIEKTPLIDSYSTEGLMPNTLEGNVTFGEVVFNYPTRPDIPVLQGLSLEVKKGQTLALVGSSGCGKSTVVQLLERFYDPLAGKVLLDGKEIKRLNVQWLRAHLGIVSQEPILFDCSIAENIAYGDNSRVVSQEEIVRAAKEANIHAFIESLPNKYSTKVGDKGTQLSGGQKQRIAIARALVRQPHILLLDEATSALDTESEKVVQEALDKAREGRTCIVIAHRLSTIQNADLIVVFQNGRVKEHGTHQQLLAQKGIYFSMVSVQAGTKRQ

Turning to `COc1ccc(C(=O)c2c(C)n(CCN3CCOCC3)c3ccccc23)cc1`, the compound was classed as inactive in assay [1], in [2], in assay [3] and in assay [4]. For the same compound, the AC50 in assay [5] is 16.6 µM (active).
For the compound `CC[N+](CC)(CC)CC`, the period change in [6] was 0.115 h.
For the compound `CCCC[N+]1(C)[C@@H]2CC(OC(=O)[C@H](CO)c3ccccc3)C[C@H]1[C@@H]1O[C@@H]12` (some centres undefined), the compound was classed as inactive in [7], in [1], in assay [2], in [3], in assay [8] and in assay [9]. For the same compound, the compound was classed as inactive in assay [4], in [5] and in [10].
On to `CCCCc1ccc(C(=O)O)nc1`, for which, in assay [6], the period change was -0.03 h. In addition, the compound was called inactive in assay [11].
As for `CC(C)(C)OC(=O)c1ncn2c1[C@@H]1CCCN1C(=O)c1c(Br)cccc1-2`, the remaining activity in assay [12] was 103%.
For the compound `C#C[C@]1(O)C=C[C@H]2[C@@H]3CCC4=CC(=O)CC[C@@H]4[C@H]3CC[C@@]21CC`, the compound was classed as inactive in [7], in assay [1], in [2], in assay [3], in assay [8] and in assay [9]. In addition, the compound was classed as inactive in assay [4] and in [5].
Turning to `COc1ccc(CN2CCNCC2)c(OC)c1OC`, the fluorescence slope change in assay [13] is 2.5%.
Turning to `CC(=O)[C@H]1CC[C@H]2[C@@H]3CC[C@H]4C[C@H](O)CC[C@]4(C)[C@H]3C(=O)C[C@]12C`, the period change in assay [6] is -0.1 h. Also, in assay [11], the call was inactive.
Take `COC[C@@H](NC(C)=O)C(=O)NCc1ccccc1`: the compound was called inactive in assay [7], in assay [2], in assay [8], in [9], in assay [4] and in assay [5]. In addition, the outcome in assay [10] was inactive.
Take `Fc1ccc(C(OCCN2CCN(CCCc3ccccc3)CC2)c2ccc(F)cc2)cc1`: the fluorescence slope change in [13] is 119% (active). Moreover, in assay [6], the period change is -0.11 h. For the same compound, the remaining activity in [12] was 118%. The AC50 is 14.8 µM (active) in assay [7]; 20.9 µM (active) in assay [1]; 14.8 µM (active) in [2]; 13.2 µM (active) in assay [3]; 8.33 µM (active) in assay [9]; 16.6 µM (active) in assay [4]. Further, the AC50 in [5] was 18.6 µM (active). Moreover, the IC50 in [10] was 16.6 µM (active). Besides, the compound was called inactive in assay [11].
As to `Cc1ncsc1CCCl`, in assay [12], the remaining activity was 110%. Besides, the outcome in [11] was inactive.
In the case of `C=CCN1C[C@H](C)N([C@H](c2ccc(C(=O)N(CC)CC)cc2)c2cccc(OC)c2)C[C@H]1C`, the remaining activity in [12] is 118%.
Take `COc1ccc2c(c1OC)CN1CCc3cc4c(cc3C1C2)OCO4` (centres undefined): the fluorescence slope change in assay [13] is 24.8%. The result in assay [1] and in [4] was inactive. Further, the concentration at half-maximal activity (AC50) in assay [2] is 14.8 µM (active); in [3], 16.6 µM (active).
Consider `C[C@]12CCC(=O)C=C1CC[C@@H]1[C@@H]2CC[C@]2(C)C(=O)CC[C@@H]12`, for which, in [6], the period change was 0.09 h.
Still for that read-out and setting: for `Clc1cccc(N2CCNCC2)c1` the value was 0.065 h.
For the compound `OC(c1ccccc1)(c1ccccc1)C1CCNCC1`, the fluorescence slope change in assay [13] was 93.1% (active).
On the same count and under the same terms, as for `O=C(CCCN1CCC(n2c(=O)[nH]c3ccccc32)CC1)c1ccc(F)cc1`, the figure is 57.5% (active).
Regarding `[N-]=[N+]=CC(=O)OC[C@H](N)C(=O)O`, the luciferase signal in assay [14] was 40 AU.
For the compound `CN(C)CCc1ccc(O)cc1`, the compound was called inactive in [1], in assay [2], in assay [3] and in assay [4].
With `CN(C)C(=S)SSC(=S)N(C)C`, the luciferase signal in [14] is 64 AU.
`COc1cccc2c1C(=O)c1c(O)c3c(c(O)c1C2=O)C[C@@](O)(C(=O)CO)CC3OC1CC(N2CCOC(OC)C2)C(O)C(C)O1` (some centres undefined): the AC50 in assay [7] was 0.00417 µM (active); in [8], 0.00742 µM (active); in assay [9] it was 0.0235 µM (active); in assay [5] it was 0.0148 µM (active). Besides, in assay [10], the IC50 was 0.332 µM (active).
Regarding `COP(=S)(OC)Oc1ccc(Sc2ccc(OP(=S)(OC)OC)cc2)cc1`, in assay [14], the luciferase signal is 80 AU.
In the case of `COc1ccc2c(c1OC)C(=O)O[C@H]2[C@@H]1c2cc3c(cc2CCN1C)OCO3`, in assay [6], the period change is -0.14 h. Besides, the compound was classed as inactive in [11].
`CN1C[C@H](CNC(=O)OCc2ccccc2)C[C@@H]2c3cccc4c3c(cn4C)C[C@H]21`: the fluorescence slope change in assay [13] is 18.1%. In addition, the period change in assay [6] was 0.135 h. In addition, the remaining activity in assay [12] was 86.6%. In addition, the outcome in assay [11] was inactive. Also, the luciferase signal in assay [14] was 40 AU.
